Data published in PubChem BioAssay AID1159580 (chemical genetic matrix, 2015).
Screen size: about 5,500 compounds; about 2,000 (36%) were called active. About 18% were inconclusive and are not listed. The list shows a part of the results. A number with no mark means an inactive call. Rule as the data show it: active = normalized growth mostly below about 0.91 (no sharp cut-off); inconclusive = no clear call, values can overlap the other calls; inactive = mostly above about 0.92.

Experiment: chemical genetic growth profiling, strain panel (AID 1159580);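 also: tested at 20 µM; growth read once vehicle control cultures reached saturation at 30 °C; 1 = growth at the plate median or of vehicle wells; lower values mean less growth of the strain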
Details: S. cerevisiae deletion strains, growth OD
[1] = locus YHR030C, strain SLT2, hits give low values
[2] = locus YHR079C, strain IRE1, hits give low values
[3] = locus YJL095W, strain BCK1, hits give low values
[4] = locus YJR066W, strain TOR1, hits give low values
[5] = locus YLR113W, strain HOG1, hits give low values
[6] = locus YNL183C, strain NPR1, hits give low values
[7] = locus YOR231W, strain MKK1, hits give low values
[8] = locus YPL256C, strain CLN2, hits give low values

O=C(Nc1cccc(C(F)(F)F)c1)Oc1ccc(F)cc1Cl
normalized growth (locus YAR019C, strain CDC15, hits give low values): 0.977
normalized growth (locus YBL105C, strain PKC1, hits give low values): 0.977
normalized growth (locus YBR135W, strain CKS1, hits give low values): 0.982
normalized growth (locus YBR136W, strain MEC1, hits give low values): 0.98
normalized growth (locus YBR160W, strain CDC28, hits give low values): 0.979
normalized growth (locus YDL017W, strain CDC7, hits give low values): 0.985
normalized growth (locus YDL028C, strain MPS1, hits give low values): 0.977
normalized growth (locus YDL101C, strain DUN1, hits give low values): 0.992
normalized growth (locus YDL108W, strain KIN28, hits give low values): 0.97
normalized growth (locus YDL132W, strain cdc53, hits give low values): 0.974
normalized growth (locus YDL214C, strain PRR2, hits give low values): 0.978
normalized growth (locus YDR052C, strain DBF4, hits give low values): 0.985
normalized growth (locus YDR054C, strain cdc34, hits give low values): 0.975
normalized growth (locus YDR226W, strain ADK1, hits give low values): 0.975
normalized growth (locus YDR477W, strain SNF1, hits give low values): 0.993
normalized growth (locus YER123W, strain YCK3, hits give low values): 0.965
normalized growth (locus YER133W, strain GLC7, hits give low values): 0.983
normalized growth (locus YFL009W, strain cdc4, hits give low values): 0.974
normalized growth (locus YFL029C, strain CAK1, hits give low values): 0.977
normalized growth (locus YFR003C, strain YPI1, hits give low values): 0.982
normalized growth (locus YFR019W, strain FAB1, hits give low values): 0.987
normalized growth (locus YFR028C, strain CDC14, hits give low values): 0.98
normalized growth (locus YGR040W, strain KSS1, hits give low values): 0.977
normalized growth (locus YGR052W, strain FMP48, hits give low values): 1
normalized growth (locus YGR092W, strain DBF2, hits give low values): 0.951
normalized growth [1]: 0.822 (active)
normalized growth [2]: 0.87
normalized growth (locus YHR082C, strain KSP1, hits give low values): 1.1
normalized growth (locus YHR205W, strain SCH9, hits give low values): 0.951
normalized growth (locus YIL147C, strain SLN1, hits give low values): 0.975
normalized growth [3]: 0.955
normalized growth (locus YJL128C, strain PBS2, hits give low values): 0.947
normalized growth (locus YJL157C, strain FAR1, hits give low values): 0.98
normalized growth (locus YJR016C, strain ILV3, hits give low values): 0.984
normalized growth (locus YJR066W, strain TOR1 (second series), hits give low values): 0.938
normalized growth [4]: 1.04
normalized growth (locus YKL048C, strain ELM1, hits give low values): 1
normalized growth (locus YKL067W, strain YNK1, hits give low values): 1.01
normalized growth (locus YKL101W, strain HSL1, hits give low values): 0.983
normalized growth (locus YKL193C, strain SDS22, hits give low values): 0.983
normalized growth (locus YKL203C, strain TOR2, hits give low values): 1.02
normalized growth [5]: 0.762 (active)
normalized growth (locus YLR133W, strain CKI1, hits give low values): 0.976
normalized growth (locus YLR403W, strain SFP1, hits give low values): 0.964
normalized growth (locus YML070W, strain DAK1, hits give low values): 0.979
normalized growth (locus YMR001C, strain CDC5, hits give low values): 0.984
normalized growth (locus YMR205C, strain PFK2 (second series), hits give low values): 1
normalized growth (locus YMR277W, strain FCP1, hits give low values): 0.977
normalized growth (locus YNL006W, strain LST8, hits give low values): 0.976
normalized growth (locus YNL020C, strain ARK1, hits give low values): 0.967
normalized growth (locus YNL161W, strain CBK1, hits give low values): 0.983
normalized growth [6]: 0.998
normalized growth (locus YNL207W, strain RIO2, hits give low values): 0.972
normalized growth (locus YNL222W, strain SSU72, hits give low values): 0.973
normalized growth (locus YNL307C, strain MCK1 (second series), hits give low values): 0.982
normalized growth (locus YOL078W, strain AVO1, hits give low values): 0.983
normalized growth (locus YOL136C, strain PFK27, hits give low values): 0.969
normalized growth (locus YOR061W, strain CKA2, hits give low values): 0.983
normalized growth (locus YOR119C, strain RIO1, hits give low values): 1.05
normalized growth [7]: 0.912
normalized growth (locus YOR329C, strain SCD5, hits give low values): 0.979
normalized growth (locus YPL031C, strain PHO85, hits give low values): 0.97
normalized growth (locus YPL153C, strain RAD53, hits give low values): 0.974
normalized growth (locus YPL204W, strain HRR25, hits give low values): 0.992
normalized growth (locus YPL209C, strain IPL1, hits give low values): 0.979
normalized growth [8]: 0.778 (active)
normalized growth (locus YPR025C, strain CCL1, hits give low values): 0.979
normalized growth (locus YPR106W, strain ISR1, hits give low values): 0.99
normalized growth (locus YPR111W, strain DBF20, hits give low values): 0.964
normalized growth (strain NNK1, hits give low values): 0.989
normalized growth (strain TSCII, hits give low values): 0.972

O=C(NC(=O)c1c(F)cccc1F)Nc1cc(Cl)c(OC(F)(F)C(F)C(F)(F)F)cc1Cl (stereo unspecified)
normalized growth (locus YAL021C, strain ccr4, hits give low values): 0.983
normalized growth (locus YAL026C, strain drs2, hits give low values): 0.987
normalized growth (locus YAL030W, strain snc1, hits give low values): 0.998
normalized growth (locus YBL061C, strain skt5, hits give low values): 0.974
normalized growth (locus YBR009C, strain hhf1, hits give low values): 0.997
normalized growth (locus YBR023C, strain chs3, hits give low values): 0.981
normalized growth (locus YBR171W, strain sec66, hits give low values): 0.987
normalized growth (locus YBR231C, strain swc5, hits give low values): 0.977
normalized growth (locus YBR279W, strain paf1, hits give low values): 0.988
normalized growth (locus YCL011C, strain gbp2, hits give low values): 0.987
normalized growth (locus YCL016C, strain dcc1, hits give low values): 0.988
normalized growth (locus YCL061C, strain MRC1, hits give low values): 0.989
normalized growth (locus YCL069W, strain vba3, hits give low values): 0.99
normalized growth (locus YCR088W, strain abp1, hits give low values): 0.988
normalized growth (locus YDL005C, strain med2, hits give low values): 0.984
normalized growth (locus YDL040C, strain nat1, hits give low values): 0.98
normalized growth (locus YDR001C, strain nth1, hits give low values): 0.991
normalized growth (locus YDR069C, strain doa4, hits give low values): 0.989
normalized growth (locus YDR137W, strain rgp1, hits give low values): 0.988
normalized growth (locus YDR159W, strain sac3, hits give low values): 1
normalized growth (locus YDR195W, strain ref2): 1.01
normalized growth (locus YDR297W, strain sur2, hits give low values): 0.978
normalized growth (locus YDR334W, strain swr1, hits give low values): 0.981
normalized growth (locus YDR335W, strain msn5, hits give low values): 0.99
normalized growth (locus YDR392W, strain spt3, hits give low values): 0.98
normalized growth (locus YEL003W, strain gim4, hits give low values): 1.01
normalized growth (locus YEL037C, strain rad23, hits give low values): 0.991
normalized growth (locus YEL061C, strain CIN8 (second series), hits give low values): 0.995
normalized growth (locus YER015W, strain faa2, hits give low values): 0.983
normalized growth (locus YER016W, strain bim1, hits give low values): 0.996
normalized growth (locus YER111C, strain swi4, hits give low values): 0.982
normalized growth (locus YER155C, strain BEM2 (second series), hits give low values): 0.998
normalized growth (locus YFR010W, strain ubp6, hits give low values): 0.986
normalized growth (locus YGL167C, strain pmr1, hits give low values): 0.977
normalized growth (locus YGL173C, strain kem1, hits give low values): 0.999
normalized growth (locus YGL227W, strain vid30, hits give low values): 0.997
normalized growth (locus YGL240W, strain doc1, hits give low values): 0.99
normalized growth (locus YGL253W, strain hxk2, hits give low values): 0.987
normalized growth (locus YHR013C, strain ard1, hits give low values): 0.96
normalized growth (locus YHR027C, strain rpn1, hits give low values): 0.996
normalized growth [1]: 1.04
normalized growth [2]: 1.03
normalized growth (locus YHR142W, strain chs7, hits give low values): 0.997
normalized growth (locus YJL092W, strain hpr5, hits give low values): 0.993
normalized growth (locus YJL095W, strain BCK1 (second series), hits give low values): 0.986
normalized growth [3]: 1.04
normalized growth (locus YJL115W, strain asf1, hits give low values): 0.987
normalized growth (locus YJL129C, strain trk1, hits give low values): 0.988
normalized growth (locus YJL154C, strain vps35, hits give low values): 0.985
normalized growth (locus YJL164C, strain tpk1, hits give low values): 0.988
normalized growth (locus YJL166W, strain qcr8, hits give low values): 0.995
normalized growth (locus YJL187C, strain SWE1, hits give low values): 0.986
normalized growth [4]: 0.977
normalized growth (locus YKL160W, strain elf1, hits give low values): 0.983
normalized growth (locus YKR026C, strain gcn3, hits give low values): 0.989
normalized growth (locus YKR091W, strain srl3, hits give low values): 0.989
normalized growth (locus YLL001W, strain dnm1, hits give low values): 0.996
normalized growth (locus YLL026W, hits give low values): 0.995
normalized growth (locus YLL041C, strain sdh2, hits give low values): 0.994
normalized growth (locus YLR027C, strain aat2, hits give low values): 0.993
normalized growth [5]: 1.01
normalized growth (locus YLR221C, strain rsa3, hits give low values): 0.984
normalized growth (locus YLR258W, strain gsy2, hits give low values): 0.999
normalized growth (locus YLR262C, strain YPT6 (second series), hits give low values): 0.995
normalized growth (locus YLR320W, strain mms22, hits give low values): 0.981
normalized growth (locus YLR342W, strain FKS1, hits give low values): 0.985
normalized growth (locus YLR357W, strain rsc2, hits give low values): 0.994
normalized growth (locus YLR370C, strain arc18, hits give low values): 0.986
normalized growth (locus YLR384C, strain iki3, hits give low values): 0.976
normalized growth (locus YML120C, strain ndi1, hits give low values): 0.987
normalized growth (locus YMR058W, strain fet3, hits give low values): 0.994
normalized growth (locus YMR125W, strain sto1, hits give low values): 0.979
normalized growth (locus YMR129W, hits give low values): 0.997
normalized growth (locus YMR205C, strain PFK2, hits give low values): 0.982
normalized growth (locus YMR231W, strain pep5, hits give low values): 1
normalized growth (locus YNL071W, strain lat1, hits give low values): 0.992
normalized growth [6]: 0.973
normalized growth (locus YNL209W, strain ssb2, hits give low values): 0.978
normalized growth (locus YNL248C, strain rpa49, hits give low values): 0.991
normalized growth (locus YNL322C, strain KRE1 (second series), hits give low values): 0.993
normalized growth (locus YNR049C, strain mso1, hits give low values): 0.986
normalized growth (locus YOR001W, strain rrp6, hits give low values): 0.987
normalized growth (locus YOR070C, strain gyp1, hits give low values): 0.989
normalized growth (locus YOR080W, strain dia2, hits give low values): 0.991
normalized growth (locus YOR083W, strain WHI5, hits give low values): 0.988
normalized growth (locus YOR106W, strain vam3, hits give low values): 0.994
normalized growth [7]: 0.992
normalized growth (locus YOR265W, strain rbl2, hits give low values): 0.985
normalized growth (locus YOR270C, strain vph1, hits give low values): 0.987
normalized growth (locus YOR290C, strain snf2, hits give low values): 0.977
normalized growth (locus YPL051W, strain arl3, hits give low values): 0.997
normalized growth (locus YPL078C, strain atp4, hits give low values): 0.99
normalized growth (locus YPL106C, strain sse1, hits give low values): 0.976
normalized growth (locus YPL240C, strain hsp82, hits give low values): 0.984
normalized growth [8]: 1.03
